1 sequence from publication PMC7862700, “An all-to-all approach to the identification of sequence-specific readers for epigenetic DNA modifications on cytosine” can be followed below.

Holding throughout (assay): DAPPL (digital affinity profiling via proximity ligation, sequencing); 10 mM Tris-HCl pH 7.5, 50 mM NaCl, 1 mM DTT, 4% glycerol, room temperature, 30 min; GST-TFs on glutathione beads, 16-mer random dsDNA library, 0.1% formaldehyde crosslink after washing; high values mean tight binding
The target in one experiment is T1, FLI1 (Homo sapiens, UniProt Q01543 1-452).
T1 sequence: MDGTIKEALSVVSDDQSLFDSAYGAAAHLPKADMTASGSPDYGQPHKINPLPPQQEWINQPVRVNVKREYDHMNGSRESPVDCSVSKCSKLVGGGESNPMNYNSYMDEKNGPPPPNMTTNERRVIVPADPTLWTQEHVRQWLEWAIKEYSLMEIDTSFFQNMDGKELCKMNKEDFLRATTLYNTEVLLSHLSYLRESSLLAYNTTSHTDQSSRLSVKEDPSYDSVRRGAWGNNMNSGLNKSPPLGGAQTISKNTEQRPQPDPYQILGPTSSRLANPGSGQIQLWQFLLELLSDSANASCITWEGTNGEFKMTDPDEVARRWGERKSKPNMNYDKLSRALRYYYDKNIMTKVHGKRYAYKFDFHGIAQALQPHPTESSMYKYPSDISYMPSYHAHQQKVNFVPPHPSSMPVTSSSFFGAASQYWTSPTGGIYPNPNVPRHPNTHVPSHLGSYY
Particulars: protein: recombinant; tags: N-terminal GST; dsDNA, one strand shown. A digest of the protocol:
(§1)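 In yeast, human transcription factors were expressed with a GST fusion, then pulled down on glutathione beads and given DNA barcodes. Pooled with a tag-only sample, they were exposed to 200 nmole of a 16-mer random double-stranded DNA library (Tris/NaCl/DTT/glycerol buffer, room temperature, 30 min), washed, crosslinked with 0.1% formaldehyde, proximity-ligated using BsaI/T4 ligase for 1 h at 37 °C, PCR-amplified and read on an Illumina NextSeq500. Each hexamer's frequency of reads for a factor, divided by the matching frequency for the tag-only sample, gives the binding signal.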

For another experiment, the target named is T2, ELK1 (Homo sapiens, UniProt P19419 1-428).
T2 sequence: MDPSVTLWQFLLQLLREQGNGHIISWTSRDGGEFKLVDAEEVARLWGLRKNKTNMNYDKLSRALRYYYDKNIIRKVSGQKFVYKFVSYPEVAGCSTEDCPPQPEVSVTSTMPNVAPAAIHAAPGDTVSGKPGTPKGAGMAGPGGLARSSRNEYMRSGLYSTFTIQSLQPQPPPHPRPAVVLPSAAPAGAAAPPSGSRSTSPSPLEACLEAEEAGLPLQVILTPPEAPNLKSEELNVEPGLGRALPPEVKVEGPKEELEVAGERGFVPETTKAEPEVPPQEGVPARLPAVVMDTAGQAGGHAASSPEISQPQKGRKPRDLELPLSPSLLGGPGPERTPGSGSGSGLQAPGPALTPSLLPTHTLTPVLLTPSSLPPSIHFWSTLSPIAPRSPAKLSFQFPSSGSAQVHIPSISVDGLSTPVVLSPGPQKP
Particulars: protein: recombinant; tags: N-terminal GST; dsDNA, one strand shown. A digest of the protocol: as §1

Another experiment has as its target T3, GABPA (Homo sapiens, UniProt Q06546 1-454).
T3 sequence: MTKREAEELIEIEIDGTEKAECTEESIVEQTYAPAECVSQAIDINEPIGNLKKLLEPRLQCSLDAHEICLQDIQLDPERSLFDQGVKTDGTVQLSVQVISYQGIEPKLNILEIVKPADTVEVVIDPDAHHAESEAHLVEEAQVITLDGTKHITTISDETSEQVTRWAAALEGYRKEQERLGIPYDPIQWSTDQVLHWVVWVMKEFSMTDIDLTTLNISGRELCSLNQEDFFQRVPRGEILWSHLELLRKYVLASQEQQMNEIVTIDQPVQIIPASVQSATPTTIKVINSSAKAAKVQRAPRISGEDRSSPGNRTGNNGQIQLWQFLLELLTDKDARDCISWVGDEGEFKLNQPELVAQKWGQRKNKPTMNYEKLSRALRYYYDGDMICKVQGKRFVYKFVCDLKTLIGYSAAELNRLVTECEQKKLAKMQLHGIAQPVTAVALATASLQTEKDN
Particulars: protein: recombinant; tags: N-terminal GST; dsDNA, one strand shown. A digest of the protocol:
as §1

The target in the next experiment is T4, ERG (Homo sapiens, UniProt P11308 1-479).
T4 sequence: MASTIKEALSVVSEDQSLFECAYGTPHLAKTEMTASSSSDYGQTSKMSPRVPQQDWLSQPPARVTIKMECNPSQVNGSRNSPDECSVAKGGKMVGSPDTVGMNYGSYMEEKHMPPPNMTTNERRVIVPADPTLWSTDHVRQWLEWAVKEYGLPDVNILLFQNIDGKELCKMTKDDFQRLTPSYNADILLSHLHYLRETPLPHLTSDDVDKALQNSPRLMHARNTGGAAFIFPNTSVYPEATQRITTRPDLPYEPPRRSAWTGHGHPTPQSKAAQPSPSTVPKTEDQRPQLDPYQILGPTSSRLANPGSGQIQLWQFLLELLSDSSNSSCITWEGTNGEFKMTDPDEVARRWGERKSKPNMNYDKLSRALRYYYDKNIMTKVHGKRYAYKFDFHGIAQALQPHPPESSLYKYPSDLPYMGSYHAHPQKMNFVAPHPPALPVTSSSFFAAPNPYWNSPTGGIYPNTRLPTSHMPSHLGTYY
Particulars: protein: recombinant; tags: N-terminal GST; dsDNA, one strand shown. A digest of the protocol:
as §1

Another experiment addresses ELF1 (Homo sapiens, UniProt P32519 1-619). Particulars: protein: recombinant; tags: N-terminal GST; dsDNA, one strand shown. A digest of the protocol: as §1
Another experiment concerns the target T5, EHF (Homo sapiens, UniProt Q9NZC4 1-300).
T5 sequence: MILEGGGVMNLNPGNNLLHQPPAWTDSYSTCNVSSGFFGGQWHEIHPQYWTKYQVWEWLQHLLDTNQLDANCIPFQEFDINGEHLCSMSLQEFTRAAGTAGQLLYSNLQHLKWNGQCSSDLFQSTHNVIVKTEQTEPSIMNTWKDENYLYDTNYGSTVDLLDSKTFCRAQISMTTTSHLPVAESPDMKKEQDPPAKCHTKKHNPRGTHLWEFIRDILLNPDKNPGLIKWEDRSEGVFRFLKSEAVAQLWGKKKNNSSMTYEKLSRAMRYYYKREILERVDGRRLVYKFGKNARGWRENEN
Particulars: protein: recombinant; tags: N-terminal GST; dsDNA, one strand shown. A digest of the protocol: as §1

The next experiment concerns the target SPI1 (Homo sapiens, UniProt P17947 1-270). Particulars: protein: recombinant; tags: N-terminal GST; dsDNA, one strand shown. A digest of the protocol:
as §1

Another experiment addresses SPIB (Homo sapiens, UniProt Q01892 1-262). Particulars: protein: recombinant; tags: N-terminal GST; dsDNA, one strand shown. A digest of the protocol: as §1
In the next experiment the target is T6, ELK3 (Homo sapiens, UniProt P41970 1-407).
T6 sequence: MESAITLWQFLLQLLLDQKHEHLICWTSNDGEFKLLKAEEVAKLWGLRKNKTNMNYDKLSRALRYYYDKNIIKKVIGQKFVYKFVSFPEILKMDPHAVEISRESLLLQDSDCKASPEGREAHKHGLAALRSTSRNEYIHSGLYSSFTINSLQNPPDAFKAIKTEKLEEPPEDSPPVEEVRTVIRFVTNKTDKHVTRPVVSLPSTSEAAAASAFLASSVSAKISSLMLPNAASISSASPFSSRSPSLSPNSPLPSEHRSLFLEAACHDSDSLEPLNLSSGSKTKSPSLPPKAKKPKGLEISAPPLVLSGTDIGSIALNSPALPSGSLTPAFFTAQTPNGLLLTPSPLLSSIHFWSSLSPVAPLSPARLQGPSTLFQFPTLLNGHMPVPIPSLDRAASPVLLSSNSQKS
Particulars: protein: recombinant; tags: N-terminal GST; dsDNA, one strand shown. A digest of the protocol: as §1

For a further experiment, the target named is T7, FEV (Homo sapiens, UniProt Q99581 1-238).
T7 sequence: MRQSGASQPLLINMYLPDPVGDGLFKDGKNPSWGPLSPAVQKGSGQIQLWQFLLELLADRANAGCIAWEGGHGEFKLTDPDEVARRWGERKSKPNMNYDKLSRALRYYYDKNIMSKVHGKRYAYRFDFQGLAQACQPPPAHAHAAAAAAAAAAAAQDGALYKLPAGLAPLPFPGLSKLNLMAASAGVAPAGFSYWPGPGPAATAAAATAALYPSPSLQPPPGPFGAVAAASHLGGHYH
Particulars: protein: recombinant; tags: N-terminal GST; dsDNA, one strand shown. A digest of the protocol: as §1

Another experiment concerns the target ETV5 (Homo sapiens, UniProt P41161 1-510). Particulars: protein: recombinant; tags: N-terminal GST; dsDNA, one strand shown. A digest of the protocol: as §1
The target of a further experiment is HSF1 (Homo sapiens, UniProt Q00613 1-529). Particulars: protein: recombinant; tags: N-terminal GST; chain copies: 3; dsDNA, one strand shown. A digest of the protocol: as §1
Chain of HSF1 (Q00613 whole entry): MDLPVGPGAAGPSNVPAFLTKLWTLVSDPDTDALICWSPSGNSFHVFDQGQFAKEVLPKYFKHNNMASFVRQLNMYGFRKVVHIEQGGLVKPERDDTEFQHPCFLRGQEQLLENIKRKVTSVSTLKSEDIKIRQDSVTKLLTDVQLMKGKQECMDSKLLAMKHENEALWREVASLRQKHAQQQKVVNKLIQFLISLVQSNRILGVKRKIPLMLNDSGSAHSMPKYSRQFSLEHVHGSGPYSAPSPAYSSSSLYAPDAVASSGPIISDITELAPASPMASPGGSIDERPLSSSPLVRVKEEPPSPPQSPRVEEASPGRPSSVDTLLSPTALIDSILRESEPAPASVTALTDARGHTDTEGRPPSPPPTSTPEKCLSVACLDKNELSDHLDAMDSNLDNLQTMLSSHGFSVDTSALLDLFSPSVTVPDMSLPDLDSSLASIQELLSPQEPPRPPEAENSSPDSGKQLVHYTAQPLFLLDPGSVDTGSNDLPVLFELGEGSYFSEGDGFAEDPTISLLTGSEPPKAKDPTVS
The target of another experiment is T8, SPIC (Homo sapiens, UniProt Q8N5J4 1-248).
T8 sequence: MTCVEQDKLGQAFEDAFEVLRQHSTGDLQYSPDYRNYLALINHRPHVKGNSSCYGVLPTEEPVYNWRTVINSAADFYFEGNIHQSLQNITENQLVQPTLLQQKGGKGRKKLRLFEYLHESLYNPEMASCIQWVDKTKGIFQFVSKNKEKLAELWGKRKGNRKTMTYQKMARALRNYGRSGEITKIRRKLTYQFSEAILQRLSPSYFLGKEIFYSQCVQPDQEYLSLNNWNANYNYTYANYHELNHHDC
Particulars: protein: recombinant; tags: N-terminal GST; dsDNA, one strand shown. A digest of the protocol:
as §1

The target in another experiment is ELF4 (Homo sapiens, UniProt Q99607 1-663). Particulars: protein: recombinant; tags: N-terminal GST; dsDNA, one strand shown. A digest of the protocol: as §1
Chain of ELF4 (Q99607 whole entry): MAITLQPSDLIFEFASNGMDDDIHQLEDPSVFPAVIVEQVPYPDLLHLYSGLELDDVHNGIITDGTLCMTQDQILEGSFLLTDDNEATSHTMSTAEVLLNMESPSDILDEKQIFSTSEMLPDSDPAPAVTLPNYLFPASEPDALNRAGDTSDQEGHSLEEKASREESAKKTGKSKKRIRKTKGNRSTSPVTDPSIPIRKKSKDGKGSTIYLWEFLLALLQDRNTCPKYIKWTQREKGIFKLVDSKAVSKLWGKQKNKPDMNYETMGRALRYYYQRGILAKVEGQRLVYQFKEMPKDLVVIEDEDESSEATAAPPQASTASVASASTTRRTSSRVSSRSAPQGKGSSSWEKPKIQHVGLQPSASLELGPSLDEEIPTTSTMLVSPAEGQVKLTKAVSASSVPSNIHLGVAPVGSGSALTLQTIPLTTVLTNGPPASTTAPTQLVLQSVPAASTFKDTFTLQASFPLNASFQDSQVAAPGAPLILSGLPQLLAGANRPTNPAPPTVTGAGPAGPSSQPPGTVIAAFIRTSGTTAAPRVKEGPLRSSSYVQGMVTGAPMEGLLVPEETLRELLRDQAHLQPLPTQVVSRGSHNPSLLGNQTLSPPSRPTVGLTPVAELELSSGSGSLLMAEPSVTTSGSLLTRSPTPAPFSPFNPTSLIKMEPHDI
A further experiment has as its target T9, ELK4 (Homo sapiens, UniProt P28324-2 1-405).
T9 sequence: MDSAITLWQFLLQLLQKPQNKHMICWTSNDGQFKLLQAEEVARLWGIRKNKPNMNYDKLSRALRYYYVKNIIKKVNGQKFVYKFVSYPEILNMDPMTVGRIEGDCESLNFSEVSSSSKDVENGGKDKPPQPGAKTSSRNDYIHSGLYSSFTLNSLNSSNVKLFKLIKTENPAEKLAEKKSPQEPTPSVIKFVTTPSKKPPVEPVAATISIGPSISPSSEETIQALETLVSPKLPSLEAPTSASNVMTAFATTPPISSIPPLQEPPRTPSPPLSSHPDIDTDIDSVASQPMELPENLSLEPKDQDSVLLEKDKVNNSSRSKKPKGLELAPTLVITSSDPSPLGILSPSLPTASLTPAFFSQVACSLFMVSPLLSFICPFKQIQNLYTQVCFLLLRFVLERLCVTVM
Particulars: protein: recombinant; tags: N-terminal GST; dsDNA, one strand shown. A digest of the protocol:
as §1

A further experiment addresses T10, ETV2 (Homo sapiens, UniProt O00321 1-342).
T10 sequence: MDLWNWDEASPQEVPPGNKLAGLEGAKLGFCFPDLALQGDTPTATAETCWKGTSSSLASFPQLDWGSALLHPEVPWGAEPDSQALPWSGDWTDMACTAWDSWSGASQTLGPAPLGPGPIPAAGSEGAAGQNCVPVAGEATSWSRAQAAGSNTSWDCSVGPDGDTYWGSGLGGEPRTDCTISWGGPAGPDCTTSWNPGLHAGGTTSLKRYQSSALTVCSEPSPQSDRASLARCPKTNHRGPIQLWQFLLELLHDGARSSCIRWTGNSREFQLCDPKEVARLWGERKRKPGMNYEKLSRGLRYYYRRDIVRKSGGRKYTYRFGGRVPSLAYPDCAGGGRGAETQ
Particulars: protein: recombinant; tags: N-terminal GST; dsDNA, one strand shown. A digest of the protocol:
as §1

A further experiment concerns the target T11, ELF3 (Homo sapiens, UniProt P78545 1-371).
T11 sequence: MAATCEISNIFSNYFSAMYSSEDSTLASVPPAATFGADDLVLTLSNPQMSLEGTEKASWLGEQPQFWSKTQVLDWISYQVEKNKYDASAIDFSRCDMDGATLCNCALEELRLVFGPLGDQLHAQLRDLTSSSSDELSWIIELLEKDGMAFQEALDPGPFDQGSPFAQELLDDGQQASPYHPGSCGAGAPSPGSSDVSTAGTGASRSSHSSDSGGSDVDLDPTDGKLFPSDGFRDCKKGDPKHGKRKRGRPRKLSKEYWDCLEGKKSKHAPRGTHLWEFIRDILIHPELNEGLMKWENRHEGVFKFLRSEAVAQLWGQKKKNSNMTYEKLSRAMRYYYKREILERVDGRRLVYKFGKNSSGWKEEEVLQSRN
Particulars: protein: recombinant; tags: N-terminal GST; dsDNA, one strand shown. A digest of the protocol:
as §1

The target in another experiment is CRX (Homo sapiens, UniProt O43186 1-299). Particulars: protein: recombinant; tags: N-terminal GST; dsDNA, one strand shown. A digest of the protocol: as §1
Chain of CRX (O43186 whole entry): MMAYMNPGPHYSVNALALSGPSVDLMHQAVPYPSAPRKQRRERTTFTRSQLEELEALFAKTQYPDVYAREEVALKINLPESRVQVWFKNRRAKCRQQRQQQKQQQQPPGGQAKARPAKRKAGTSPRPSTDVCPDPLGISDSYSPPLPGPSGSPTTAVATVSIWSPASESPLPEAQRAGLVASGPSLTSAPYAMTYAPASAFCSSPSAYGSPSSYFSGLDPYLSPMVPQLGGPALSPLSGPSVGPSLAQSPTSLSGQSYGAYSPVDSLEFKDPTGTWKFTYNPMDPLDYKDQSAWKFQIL
A further experiment addresses ETV1 (Homo sapiens, UniProt P50549 1-477). Particulars: protein: recombinant; tags: N-terminal GST; dsDNA, one strand shown. A digest of the protocol:
as §1

Chain of SPIB (Q01892 whole entry): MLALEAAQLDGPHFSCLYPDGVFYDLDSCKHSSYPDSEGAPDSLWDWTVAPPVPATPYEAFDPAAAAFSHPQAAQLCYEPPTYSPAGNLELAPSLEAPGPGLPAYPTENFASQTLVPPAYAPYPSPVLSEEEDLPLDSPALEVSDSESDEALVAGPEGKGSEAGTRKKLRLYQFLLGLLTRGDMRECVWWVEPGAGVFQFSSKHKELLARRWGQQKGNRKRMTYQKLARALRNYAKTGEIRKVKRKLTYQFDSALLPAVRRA
Chain of ETV5 (P41161 whole entry): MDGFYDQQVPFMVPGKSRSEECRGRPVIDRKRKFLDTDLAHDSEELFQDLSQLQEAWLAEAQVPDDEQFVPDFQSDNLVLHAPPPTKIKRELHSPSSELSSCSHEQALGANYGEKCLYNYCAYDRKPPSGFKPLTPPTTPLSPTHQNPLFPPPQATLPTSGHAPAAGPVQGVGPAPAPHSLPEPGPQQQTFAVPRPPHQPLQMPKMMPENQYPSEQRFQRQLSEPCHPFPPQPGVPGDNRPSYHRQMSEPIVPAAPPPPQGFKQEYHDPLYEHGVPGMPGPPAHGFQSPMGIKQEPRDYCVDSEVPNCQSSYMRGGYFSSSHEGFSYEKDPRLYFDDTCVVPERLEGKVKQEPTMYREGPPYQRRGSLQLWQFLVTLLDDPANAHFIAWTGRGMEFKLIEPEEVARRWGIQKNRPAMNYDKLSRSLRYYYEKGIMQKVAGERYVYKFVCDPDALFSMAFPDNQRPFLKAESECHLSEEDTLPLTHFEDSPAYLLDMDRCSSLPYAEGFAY
Chain of ETV1 (P50549 whole entry): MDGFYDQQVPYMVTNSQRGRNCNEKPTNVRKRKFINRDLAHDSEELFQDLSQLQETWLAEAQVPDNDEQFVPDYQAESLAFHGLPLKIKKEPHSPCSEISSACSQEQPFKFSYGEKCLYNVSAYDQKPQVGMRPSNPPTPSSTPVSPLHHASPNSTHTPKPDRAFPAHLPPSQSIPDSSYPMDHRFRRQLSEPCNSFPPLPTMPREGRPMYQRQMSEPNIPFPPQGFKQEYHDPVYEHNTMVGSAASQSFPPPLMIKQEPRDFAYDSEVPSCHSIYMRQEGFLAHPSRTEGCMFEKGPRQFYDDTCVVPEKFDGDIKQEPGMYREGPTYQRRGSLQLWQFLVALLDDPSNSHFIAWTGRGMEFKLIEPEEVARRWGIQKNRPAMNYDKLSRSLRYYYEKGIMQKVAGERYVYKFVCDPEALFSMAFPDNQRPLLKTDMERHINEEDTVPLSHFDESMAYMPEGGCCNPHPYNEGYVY
Chain of ELF1 (P32519 whole entry): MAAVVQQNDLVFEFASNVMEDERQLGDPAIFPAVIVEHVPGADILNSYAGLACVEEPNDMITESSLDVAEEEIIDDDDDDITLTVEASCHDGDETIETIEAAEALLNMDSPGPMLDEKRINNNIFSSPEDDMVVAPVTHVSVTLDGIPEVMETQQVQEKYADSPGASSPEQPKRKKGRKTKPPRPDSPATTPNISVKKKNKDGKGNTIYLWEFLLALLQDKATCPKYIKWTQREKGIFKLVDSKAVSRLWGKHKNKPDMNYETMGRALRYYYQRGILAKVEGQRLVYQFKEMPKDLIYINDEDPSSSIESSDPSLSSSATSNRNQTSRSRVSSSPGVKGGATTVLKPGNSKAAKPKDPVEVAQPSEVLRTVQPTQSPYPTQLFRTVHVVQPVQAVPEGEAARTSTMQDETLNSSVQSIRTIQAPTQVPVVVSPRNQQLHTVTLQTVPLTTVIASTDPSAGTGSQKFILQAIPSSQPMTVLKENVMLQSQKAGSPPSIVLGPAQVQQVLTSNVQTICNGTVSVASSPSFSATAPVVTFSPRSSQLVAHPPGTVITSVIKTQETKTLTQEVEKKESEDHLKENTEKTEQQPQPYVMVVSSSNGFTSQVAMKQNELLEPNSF

In the case of CTCGTA, the binding signal in the experiment with FLI1 is 1.31 fold enrichment (6-mer frequency, TF over GST control); with ELK1, 1.37 fold enrichment (6-mer frequency, TF over GST control); with GABPA, 1.3 fold enrichment (6-mer frequency, TF over GST control); in the experiment with ERG, 1.22 fold enrichment (6-mer frequency, TF over GST control); with ELF1 it was 1.32 fold enrichment (6-mer frequency, TF over GST control); in the experiment with EHF it was 1.31 fold enrichment (6-mer frequency, TF over GST control). The binding signal in the experiment with SPI1 was 1.39 fold enrichment (6-mer frequency, TF over GST control); in the experiment with SPIB it was 1.38 fold enrichment (6-mer frequency, TF over GST control); with ELK3, 1.36 fold enrichment (6-mer frequency, TF over GST control); with FEV, 1.33 fold enrichment (6-mer frequency, TF over GST control); with ETV5, 1.29 fold enrichment (6-mer frequency, TF over GST control); with HSF1 it was 1.77 fold enrichment (6-mer frequency, TF over GST control). For the same sequence, the binding signal in the experiment with SPIC is 1.25 fold enrichment (6-mer frequency, TF over GST control); with ELF4 it was 1.35 fold enrichment (6-mer frequency, TF over GST control); with ELK4, 1.16 fold enrichment (6-mer frequency, TF over GST control); with ETV2 it was 1.44 fold enrichment (6-mer frequency, TF over GST control); with ELF3 it was 1.39 fold enrichment (6-mer frequency, TF over GST control); with CRX, 1.38 fold enrichment (6-mer frequency, TF over GST control). Besides, in the experiment with ETV1, the binding signal is 1.35 fold enrichment (6-mer frequency, TF over GST control).
